TIM10 inh: TIM10 yeast growth inhibition; S. cerevisiae TIM10 strain growth, BacTiter-Glo luminescence, 24 h; inhibition, % at 10 µM; actives 1.4% (n = 330,000); AID 463195;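 active means inhibition of 40% or more at the single tested concentration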;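 further: wild-type TIM10 isogenic control strain grown at permissive 25 °C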
tim23-1 inh: inhibits growth of tim23-1 mutant yeast | AID 463212 | S. cerevisiae tim23-1 growth, BacTiter-Glo luminescence, 24 h | actives 1.3% (n = 330,000) | inhibition, % at 20 µM;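 active means growth inhibition of the mutant yeast at or above 50%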;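 further: temperature-sensitive mutant grown at 25 °C; plate controls were DMSO-treated mutant yeast for no effect and medium wells lacking yeast for full effect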
NALP3 yeast inh: inhibitors of NALP3 inflammasome in yeast; Yeast reconstituted NLRP3/ASC/caspase-1, beta-gal luminescence, 24 h; inhibition, % at 10 µM; actives 0.39% (n = 330,000);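 active means inhibition of 50% or more; inactive means inhibition below 50%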;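 further: plate controls were induced DMSO wells for no effect and uninduced yeast grown without galactose for full effect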
tim10-1 inh: tim10-1 yeast growth inhibition; S. cerevisiae tim10-1 ts strain growth, BacTiter-Glo, 24 h; actives 2.2% (n = 330,000); AID 463190; inhibition, % at 20 µM;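 active means inhibition of at least 40%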;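 further: mutant grown at 25 °C; 0% = DMSO wells with yeast and 100% = wells holding no yeast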
Yeast superoxide: yeast age-related superoxide inhibition as caloric restriction mimetic | actives 0.18% (n = 330,000) | S. cerevisiae aged cells, superoxide DHE fluorescence; stronger effect = lower value | superoxide response (% of plate mean), % at 10 µM;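 active means superoxide response under a set limit, about three screen SD below normal, cut at about 65% in these data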;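 further: yeast aged for seven days with compound at 30 °C before DHE staining; 100% = average MFI of all compound-treated wells on the plate with controls excluded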
CR mimetic CP: yeast aging superoxide inhibition, cherry pick confirmation; actives 1% (n = 850); superoxide response (% of plate), % at 10 µM; shares compounds with Yeast superoxide; S. cerevisiae aging, superoxide DHE fluorescence; stronger effect = lower value;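 active means superoxide signal below 65% of the plate average of sample wells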;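 further: cells aged with compound for 7 days at 30 degrees C before staining; 100% equals mean DHE fluorescence of all compound wells on the plate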
DHE counter: DHE fluorescence interference, counter-screen artifact; shares compounds with Yeast superoxide; S. cerevisiae BY4741, flow cytometry; stronger effect = lower value; fluorescence response, % at 10 µM; 850 tested, under 10 active; AID 435000;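 active means fluorescence response below 15%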;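 further: percent of the mean fluorescence averaged over all compound wells on the plate; lower means stronger quenching of DHE signal or ROS scavenging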
NALP3 yeast conf: confirmation of NALP3 inhibitors in yeast | shares compounds with NALP3 yeast inh | actives 81% (n = 1,300) | AID 435006 | inhibition, % at 10 µM | yeast expressing human NALP3, luminescence; in the data active means inhibition above about 48%
Casp1 ASC ctr: active in yeast caspase-1-ASC counter-screen for NALP3 inhibitors. AID 488784. actives 66% (n = 1,000). yeast expressing Caspase-1-ASC, luminescence counter screen. shares compounds with NALP3 yeast inh. inhibition, % at 10 µM
NALP3 yeast rt: yeast NALP3 inhibition, confirmed on retest; inhibition, % at 10 µM; actives 53% (n = 1,000); yeast expressing human NALP3, luminescence read-out; shares compounds with NALP3 yeast inh
* hit, by the source's call; / = no result shown. Hits are enriched below; roughly 3.8% of the tested compounds scored in any of these assays. Unless noted, no stated cut-off is given here; in the data, active means inhibition above about 50%; inactive means the rest.

SMILES	TIM10 inh	tim23-1 inh	NALP3 yeast inh	tim10-1 inh	Yeast superoxide	CR mimetic CP	DHE counter	others
O=c1[nH]c(O)c(C=Nc2ccc(F)c(Cl)c2)c(=O)[nH]1	-13.3	8.6	4.0	16.3	60.1*	104.3	92.8
CC1C(OC(=O)CCC(=O)NC(C)(C)CO)O[C@H]2OC3(C)CC[C@H]4[C@H](C)CCC1C24OO3 (stereo partly specified)	19.2	11.2	-11.4	18.3	84.9	/	/
COC(=O)C1=C(c2ccc(F)cc2OCc2ccccc2)C[C@@H]2CC[C@H]1N2C(=O)NCCNC(C)=O	10.1	-3.8	12.5	-10.0	112.2	/	/
C[C@]1(O)CCC2C3CC[C@@H]4CC(=O)CC[C@]4(C)C3CC[C@@]21C (stereo partly specified)	-11.8	26.6	54.6*	-1.2	61.3*	88.2	94.4	NALP3 yeast conf=69.0*;Casp1 ASC ctr=68.1*;NALP3 yeast rt=42.4
C[C@]12CCC3C(CC[C@H]4C[C@H](N)CC[C@]34C)C1CC[C@H]2O (stereo partly specified)	0.7	20.8	24.8	22.1	113.5	103.2	95.6
BrCC1C[n+]2c(SCc3ccccc3)nc3sc4c(c3c2O1)CCCC4 (stereo unspecified)	-22.5	2.5	14.7	-13.7	92.6	/	/
OCC[n+]1c2ccccc2nc2ccc(N3CCOCC3)cc21	36.0	20.3	40.6	25.9	42.5*	65.7	91.2
Cc1cc(C(=O)OCC(=O)Nc2ccc(F)cc2F)c(C)n1C1CC1	10.8	22.8	33.6	2.9	106.5	/	/
CC(=O)O[C@H]1CCC2C3CC[C@H]4[C@@H](O)[C@H](O)CC[C@]4(C)C3CC[C@@]21C (stereo partly specified)	/	/	/	/	/	103.6	91.5
CCOc1ccc([N+](=O)[O-])cc1CNCCc1ccccc1	1.8	13.8	11.7	-10.0	77.8	/	/
Nc1ncn[nH]1	10.2	3.8	0.5	9.0	100.7	/	/
CCCCCCCCCCCCCCCC[N+](C)(C)C	28.6	43.6	60.0*	-14.9	78.6	/	/	NALP3 yeast conf=52.8*;Casp1 ASC ctr=55.1*;NALP3 yeast rt=59.2*
Fc1cccc(F)c1CN1CCN(c2ccc(Cl)cc2)CC1	-9.1	2.9	10.6	24.4	38.4*	98.8	90.8
CC(=O)O[C@H]1CC[C@@]2(C)C(=CC(=O)C3C2CC[C@@]2(C)C3C[C@H](OC(C)=O)[C@@H]2OC(C)=O)C1 (stereo partly specified)	4.3	5.3	15.0	8.0	92.5	/	/
C[C@]12CCC3C(CC[C@H]4C[C@H](O)CC[C@]34C)C1C[C@@H](CCCCl)[C@@H]2O (stereo partly specified)	12.0	42.4	57.1*	5.0	58.1*	68.5	98.1	NALP3 yeast conf=61.5*
C[C@]12CCC3C(CC[C@H]4C[C@@H](O)CC[C@]34C)C1C[C@H](Br)[C@@H]2O (stereo partly specified)	-167.2	-28.2	61.8*	-108.4	72.6	108.1	112.0	NALP3 yeast conf=69.7*
CCCN1CCC[C@@H]2Cc3[nH]ncc3C[C@H]21	1.4	-15.8	23.9	-2.2	103.8	/	/
CN(C)P(=NC(=S)c1cccn1C)(N(C)C)N(C)C	11.1	20.0	13.3	2.8	75.5	/	/
CC(=O)O[C@@H]1CC[C@]2(C)C3CC[C@@]4(C)C(C[C@@H](O)[C@@H]4O)C3[C@@H](OC(C)=O)C[C@H]2C1 (stereo partly specified)	-23.9	-17.4	12.8	-41.7	104.0	109.8	112.3
C[C@]12CCC3C(CC[C@H]4C[C@H](O)CC[C@]34C)C1C[C@@H](O)[C@@H]2O (stereo partly specified)	-8.1	3.8	44.1	-6.0	85.2	/	/
c1ccc(C2CC3CC4(CCCC4)N2O3)cc1 (stereo unspecified)	13.3	23.3	5.0	4.8	94.9	/	/
CCCS(=O)(=O)N1CCCC(C(=O)N2CCC3(CC2)OCCO3)C1 (stereo unspecified)	-8.7	19.6	11.8	12.8	98.6	/	/
C=CC1CN2CCC1CC2c1[nH]c2ccccc2c1CCO (stereo unspecified)	0.1	-9.8	-3.1	7.9	93.7	/	/
C[C@]12CCC(=O)C[C@H]1CC[C@@H]1[C@@H]2CC[C@]2(C)C(=O)CC[C@@H]12	6.6	29.1	65.6*	12.7	60.0*	82.7	93.4	NALP3 yeast conf=69.7*;Casp1 ASC ctr=61.4*;NALP3 yeast rt=48.7
Oc1ccc(/C=N/NP(=S)(c2ccccc2)c2ccccc2)cc1	26.0	42.2	56.1*	25.8	94.1	/	/	NALP3 yeast conf=74.2*;Casp1 ASC ctr=64.7*;NALP3 yeast rt=57.1*
SMILES	TIM10 inh	tim23-1 inh	NALP3 yeast inh	tim10-1 inh	Yeast superoxide	CR mimetic CP	DHE counter	others
C=C1C(O)[C@@H]2O[C@]3(CC[C@H](/C=C/C(C)[C@@H]4CC(C)=CC5(O[C@H](C[C@@](C)(O)C(=O)O)CCC5O)O4)O3)CC[C@H]2O[C@@H]1C(O)CC(C)[C@H]1OC2(CCCCO2)CCC1C (stereo partly specified)	1.9	9.9	14.7	6.1	46.8*	47.7*	101.9
COc1cc(/C=N/NP(=S)(c2ccccc2)c2ccccc2)ccc1O	5.5	19.3	1.8	15.8	113.0	/	/
CCN(CCNc1ccc([N+](=O)[O-])c2cccnc12)S(=O)(=O)c1ccccc1	3.0	-8.1	0.9	0.6	89.6	/	/
Cc1cc(Cl)nc(N)n1	2.6	4.9	2.9	12.8	51.1*	99.0	87.7
O=[N+]([O-])c1cc(F)c(N2CCCC2)cc1Br	3.2	13.7	67.2*	3.5	91.7	/	/	NALP3 yeast conf=81.6*;Casp1 ASC ctr=80.2*;NALP3 yeast rt=64.1*
C[C@]12CCC3C(CC[C@H]4C[C@H](O)CC[C@]34C)C1CCC2=O (stereo partly specified)	-18.2	38.8	53.1*	2.5	56.8*	73.6	100.6	NALP3 yeast conf=68.3*
CC(=O)O[C@H]1CC[C@@]2(C)C(=CC[C@@H]3[C@@H]2CC[C@]2(C)C(=O)CC[C@@H]32)C1	-124.8	7.2	58.0*	-30.7	95.4	/	/	NALP3 yeast conf=59.0*;Casp1 ASC ctr=59.5*;NALP3 yeast rt=39.7
CC(=O)[C@H]1CCC2C3CC[C@H]4C[C@@H](O)CC[C@]4(C)C3CC[C@@]21C (stereo partly specified)	9.6	23.3	49.2	-14.0	98.8	/	/
CC(Cc1ccccc1)NC(=O)/C=C/C(=O)O (stereo unspecified)	-5.4	5.1	18.4	-1.0	98.4	/	/

Assay outcomes (PubChem)
